In the OligoGym collection:
Also: reference of the scale not given here.

These sequences were tested against EIF1 (assay: pooled miR-30 sensor sort-seq; sequence = guide strand). Details: shRNA.
TGTAGCTGAATTACTTCTCCAT was tested, and the sensor-assay potency score (higher = more potent) was 0.149. Work on TTACTTGCATCAGCAAAGGGGT yielded a sensor-assay potency score (higher = more potent) of -1.07. TTGGACAGTAGTAAGGGTCTTC was tested, and the sensor-assay potency score (higher = more potent) was 0.328. TCAATTACAGTACCATTGCAGG was tested, and the sensor-assay potency score (higher = more potent) was -1.4. AATTACTTCTCCATATTCCGGA was tested, and the sensor-assay potency score (higher = more potent) was 0.541. For AAACTTTTTCTTAAACGCCTTC, the sensor-assay potency score (higher = more potent) was -0.311. TTATATGGATATAATCCTCAGT gave a sensor-assay potency score (higher = more potent) of -0.502.

Each sequence was assayed against EIF2B2 in the same assay as above. Details: shRNA.
With TATGTTTAACACACTACTGAAC the sensor-assay potency score (higher = more potent) was -1.15. TTGACTCTTGACATAACGGCAA showed a sensor-assay potency score (higher = more potent) of -0.00739. With TTTAACACACTACTGAACCAGA the sensor-assay potency score (higher = more potent) was -0.372. With ATCCTCTCTGACAACTCCGAGC the sensor-assay potency score (higher = more potent) was -1.34. Sequence ATAATCTTGAGCACTCTCCGCA has a sensor-assay potency score (higher = more potent) of 0.402. For TATGAAATGAGTCTTCTTCATT, the sensor-assay potency score (higher = more potent) was -1.13. In the case of TTATGTTTAACACACTACTGAA, the sensor-assay potency score (higher = more potent) is reported as -0.666. For TGACTCTTGACATAACGGCAAA, the sensor-assay potency score (higher = more potent) was -1.53. TAACACACTACTGAACCAGAAA was tested, and the sensor-assay potency score (higher = more potent) was -0.956. With TAATCTTGAGCACTCTCCGCAC the sensor-assay potency score (higher = more potent) was -0.531. Work on TAGAGTTCACTCATCAGGCGGT yielded a sensor-assay potency score (higher = more potent) of 0.258. Sequence TCTCTGACAACTCCGAGCCCTT has a sensor-assay potency score (higher = more potent) of -1.5.

What follows are sequences tested against EIF3K in the same assay as above. Details: shRNA.
TTGGCTACAGATGAAGATCTGC was tested, and the sensor-assay potency score (higher = more potent) was 0.0721. TTCTTGATGTGCCTGGTCGATC was tested, and the sensor-assay potency score (higher = more potent) was -1.05. TTGCACAGGGTGAAGTCTGTGT showed a sensor-assay potency score (higher = more potent) of -0.115. In the case of TATTTGCTCATCCACACCTTTA, the sensor-assay potency score (higher = more potent) is reported as -1.23. TACAGATGAAGATCTGCCCCGA was tested, and the sensor-assay potency score (higher = more potent) was 0.0464. TTCTCCACAATGTTCTTGGGTT was tested, and the sensor-assay potency score (higher = more potent) was -0.486. For TTGATGTGCCTGGTCGATCATG, the sensor-assay potency score (higher = more potent) was -1.46. For TATACCTTCCAAGAGGTCCATG, the sensor-assay potency score (higher = more potent) was -1.12. For TAAACTTTCGGACAGAGTCTTC, the sensor-assay potency score (higher = more potent) was -0.691. Work on TGATGCTGGACACACTGTCAAA yielded a sensor-assay potency score (higher = more potent) of -1.61. Work on ATCTTCTCCACAATGTTCTTGG yielded a sensor-assay potency score (higher = more potent) of -0.584. Work on TACCCTTGAGCAACTTGCCCAC yielded a sensor-assay potency score (higher = more potent) of -0.487.

These sequences were tested against EIF3M in the same assay as above. Details: shRNA.
For TACAGGAGTATTCTTATCCATC, the sensor-assay potency score (higher = more potent) was -1.23. In the case of TTTTCTAACTTGATCCAGCTCA, the sensor-assay potency score (higher = more potent) is reported as -0.0518. In the case of AACATCTTTATCATCCTCCTTC, the sensor-assay potency score (higher = more potent) is reported as 0.329. Sequence TAAAGTAGTCTTAAAAGGGTGT has a sensor-assay potency score (higher = more potent) of 0.205. Work on AACATCATCAGCTCCAATCTGA yielded a sensor-assay potency score (higher = more potent) of 0.0943. With TGAAGCAGCATCACTCTTCTTA the sensor-assay potency score (higher = more potent) was 0.0165. Work on TTCAACATCTTTATCATCCTCC yielded a sensor-assay potency score (higher = more potent) of 0.759. ATCTTCTTCACTGATGTCGATG showed a sensor-assay potency score (higher = more potent) of -1.42. Sequence TTGTCCTCTGTGTAACTTCCGA has a sensor-assay potency score (higher = more potent) of -0.798.
